Measured values as given in PubChem BioAssay (NCI).
Compounds without any hit were thinned out: in the full panel of roughly 83,000, 20% have a hit.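 Each cell line was grown in a 96-well plate and treated with one concentration of compound for 48 hours. Values below 10 were considered active.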 Unmarked numbers belong to inactive results. Active and inactive are the calls of the source.

These molecules were tested on MDA-MB-468 breast (assay: NCI-60 one-dose screen, 48 h (100 = growth as untreated, 0 = no growth, -100 = all killed)). Conditions: 10 µM unless noted.

Row | SMILES | growth
1 | Brc1ccccc1Nc1ccc2nnc(-c3ccncc3)n2n1 | 85.3%
2 | O=C(C1=Cc2cc3ccccc3n2Cc2cnnn21)c1ccccc1 | 5.98% (active)
3 | CC(=O)N1c2ccccc2NC2=C(C(=O)N(Cc3ccccc3)C2(C)C)C1c1ccco1 (stereo not given) | -1.86% (active)
4 | C#CCOc1ccc(C(Nc2ccc(OC)cc2)c2nnnn2C2CCCCC2)cc1 (stereo not given) | 101%
5 | CC1CCN(S(=O)(=O)c2ncsc2-c2ccccc2)CC1 | 94.4%
6 | CCCCNC(=O)Oc1ccc(/C(=C(\C)c2ccc(Cl)cc2)c2ccc(OCCN3CCCCC3)cc2)cc1 | 62.9%
7 | O=[N+]([O-])c1ccc(NC(=S)NNC(=S)Nc2ccc(Br)cc2)cc1 | 82.5%
8 | CC/C(Cc1ccccc1)=C(\c1ccc(OCCN2CCCCCC2)cc1)c1ccc(OC(=O)NCc2ccccc2)cc1 | 53.3%
9 | COc1ccc(OCC(CO)N2CCN(c3ccccc3)CC2)cc1 (stereo not given) | 99.6%
10 | S=c1[nH]c(=S)c2c(-c3ccccc3)c(-c3ccccc3)oc2[nH]1 | 96.7%
11 | CCOC(=O)c1cn2c3c(cc(F)cc3c1=O)C(CC)c1ccccc1C2 (stereo not given) | 99.4%
12 | O=[N+]([O-])c1cccc(C(c2ccccc2)c2ccccc2)c1 | 93.9%
13 | O=C(CSc1ncc(-c2ccccc2)n1-c1ccccc1)Nc1ccc(-c2nc3ccccc3s2)cc1 | 15.4%
14 | Cn1cc(-c2ccc3ncc(-c4ccc(CC(=O)Nc5cc(C(C)(C)C)nn5C)cc4)cc3c2)cn1 | -2.1% [30 µM] (active)
15 | Cc1cc(O[C@@H]2O[C@@H](C)[C@H](O)[C@@H](O)[C@H]2O)c2c3c(c(O[C@@H]4O[C@@H](C)[C@H](O)[C@@H](O)[C@H]4O)cc2c1)C(=O)c1c(O)cccc1C3=O | 67.5%
16 | Cc1nc2c(ccc3ccccc32)s1 | 109%
17 | CC(=O)c1nnn(-c2c(C(=O)n3nc(C)cc3C)sc(=S)n2-c2ccccc2)c1C | 96.8%
18 | O=C(Cn1cc(CO)nn1)Nc1nc2ccccc2s1 | 101%
19 | N#CC(C#N)=C1NC(c2ccccc2)=C(c2ccccc2)C(c2ccccc2Cl)=C1C#N | 129%
20 | COc1ccc(Oc2c(I)cc(CC(NC(C)=O)C(=O)O)cc2I)cc1 (stereo not given) | 75.8%

Row | SMILES | growth
21 | O=C(CSc1nc2ccc([N+](=O)[O-])cc2[nH]1)Nc1cccc(Cl)c1 | -10.4% (active)
22 | Cc1cc(O)c(C2=NN(c3ccc(S(N)(=O)=O)cc3)C(c3ccc(Cl)cc3)C2)c(C)c1Cl (stereo not given) | 43.7%
23 | O=C(Nc1ncc(Cc2ccccc2)s1)c1ccc2c(c1)OCCO2 | 28.2%
24 | CCC1CCc2nc3sc(C(=O)Nc4cccc(F)c4)c(N)c3cc2C1 (stereo not given) | 23.4%
25 | CCCCCCCC/C=C/CCCCCCCC1=NC(C)(C)CN1CC(C)O (stereo not given) | 46.7%
26 | CCOc1ccc2c(c1)/C(=C\C=C\C1CC(C)C3CC(OCC)CCC3N1CC)CC(C)N2CC (stereo not given) | -37.3% (active)
27 | Cn1cc(-c2csc(-c3c[nH]c4ncccc34)n2)c2cc(Br)cnc21 | 15.4%
28 | CC(C)(C)c1cc(-c2nc3ccc(N4CCN(CCO)CC4)cc3[nH]2)cc(C(C)(C)C)c1O | 52.7%
29 | Cc1cccc(N=NC(=S)NNc2cccc(C)c2)c1 | 116%
30 | O=C1NC(=O)C(c2cnc3ccccn23)=C1c1cn2c3c(cc(F)cc13)CN(C(=O)N1CCCCC1)CC2 | 47.6%
31 | Clc1ccc2c(c1)C[C@H]1C[C@@H](c3cccs3)N2O1 | 106%
32 | Cc1c(Cn2c(C)nc3c(C(=O)O)cc(N4CCOCC4)cc32)cccc1C(F)(F)F | 104%
33 | NC(=O)c1nc2c([nH]c1=O)CCCC2 | 95%
34 | CCCCCCCCCCCCCCCC(=O)OC[C@@]1(O)C[C@@]23CC[C@@H]4C(C)(C)[C@H](O)CC[C@@]4(C)[C@@H]2CC[C@H]1C3 | 112%
35 | Cc1c2c(cc[n+]1Cc1ccc(F)cc1)c1ccc(OCc3cccc(F)c3)cc1n2Cc1cccc(F)c1 | -85.6% (active)
36 | CCOC(=O)C(CNc1ccccc1)C(=O)OCC | 93.3%
37 | O=C1ON=[N+](c2ccc(Cc3ccc([N+]4=NOC(=O)C4CN4CCOCC4)cc3)cc2)C1CN1CCOCC1 (stereo not given) | 11.4%
38 | C#Cc1cccc(NC(=O)c2ccc(NC(=O)C=C)cc2)c1 | 14.6% [8.25 µM]
39 | C=C1C(=O)O[C@@H]2[C@H]3[C@H](COC(C)=O)[C@@H](OC(C)=O)C[C@H]3C(=C)[C@@H](O)C[C@@H]12 | 77%
40 | Cc1ccc2c(n1)C(=O)C(Cl)=C(Nc1cccc(C(=O)OC(C)(C)C)c1)C2=O | -57.7% (active)
